FBW7 act – human FBW7 E3 ligase activation, primary screen. Q969H0. actives 0.13% (n = 650,000). normalized activity (activation), % at 26.1 µM. AlphaScreen FBW7–phospho-cyclin E peptide binding, activator screen; in the data active = normalized activity above about 1.9%;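 also: purified mutant Fbw7 with reduced substrate affinity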
GPR151 activ – human GPR151 activation | PathHunter beta-arrestin GPR151 cells, luminescence | AID 1508602 | activation, % at 11.2 µM | actives 1% (n = 650,000); in the data active = activation above about 4.9%
TEAD-YAP inh – TEAD-YAP interaction inhibition; HEK-TIYL cells, TEAD-Gal4/YAP UAS-luciferase luminescence; inhibition, % at 9.12 µM; actives 1.4% (n = 640,000); AID 1259422; in the data active = inhibition above about 32%
MITF inh – inhibitors of human MITF; O75030; AlphaScreen MITF homodimerization, bead proximity signal; inhibition, % at 2.6 µM; actives 0.91% (n = 650,000); AID 1259374; in the data active = inhibition above about 50%
Target sequence (O75030 whole entry, looked up): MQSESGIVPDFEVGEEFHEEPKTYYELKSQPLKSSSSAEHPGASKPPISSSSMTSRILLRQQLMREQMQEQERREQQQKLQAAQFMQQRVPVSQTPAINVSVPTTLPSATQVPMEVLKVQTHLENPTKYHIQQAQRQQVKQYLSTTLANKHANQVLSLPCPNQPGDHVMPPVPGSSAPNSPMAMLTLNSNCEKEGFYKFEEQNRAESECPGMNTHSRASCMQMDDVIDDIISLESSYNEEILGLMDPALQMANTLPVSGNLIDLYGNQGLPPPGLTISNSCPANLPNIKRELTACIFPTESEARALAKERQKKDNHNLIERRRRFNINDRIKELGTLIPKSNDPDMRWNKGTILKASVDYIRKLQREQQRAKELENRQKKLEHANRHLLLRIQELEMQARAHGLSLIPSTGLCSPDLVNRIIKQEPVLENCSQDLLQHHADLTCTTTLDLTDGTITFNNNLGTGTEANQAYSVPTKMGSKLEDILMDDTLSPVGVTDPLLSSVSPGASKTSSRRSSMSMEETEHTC
Of the large screens only hits and unclear results are named; the others gave an inactive call. Most compounds without a hit are left out; they make up all but 3.4% or so of the library.

Cc1cc(N2CCCCC2)nc2ccc(NC(=O)CCC3CCCC3)cc12	none
Cn1ccnc1SCC(=O)c1cc2c(ccc3ccccc32)oc1=O	none
CC1=C(C(=O)Nc2ccc(Br)cc2)C(c2ccc(O)cc2)NC(=O)N1 (stereo not drawn)	FBW7 act 2.8
CN1C(=O)/C(=C/c2ccc(SCc3ccco3)o2)SC1=S	MITF inh 57
COc1ccc(/C=C2\SC(=Nc3ccc(O)cc3)NC2=O)cc1	none
COc1cc(Nc2nc(N3CCC(N4CCOCC4)CC3)nc3c2ncn3-c2ccsc2)cc(OC)c1OC	none
O=c1[nH]c(CN2CCCCC2)nc2sc3c(c12)CCC3	none
O=C(CSc1nc2cc3c(cc2c(=O)n1CCC(=O)N1CCN(c2ccccc2)CC1)OCO3)c1ccccc1	none
Cn1cc(-c2cccc3cnc(NC4CCN(C(=O)N5CCCC5)C4)nc23)cn1 (stereo not drawn)	TEAD-YAP inh 39
C/C(=N\NC(=O)C1COc2ccccc2O1)c1ccc(Br)cc1 (stereo not drawn)	TEAD-YAP inh 38
COc1ccc(CC(=O)Nc2ncc3ccc(-c4cn[nH]c4)cc3c2Cl)cc1	TEAD-YAP inh 40
CC(=O)c1ccc(NC(=O)C(C)N2C(=O)C3C4C=CC(C5CC45)C3C2=O)cc1 (stereo not drawn)	none
Cc1ccc(C(=O)Nc2ccc(C(=O)O)cc2)cc1	TEAD-YAP inh 44.7
Cc1cc(C)n(CC(O)Cn2c(C)c(C)c3ccccc32)n1 (stereo not drawn)	MITF inh 53
Cc1cc(N2CCCC2)nc(Nc2ccc(NS(=O)(=O)c3cccc(F)c3)cc2)n1	TEAD-YAP inh 54
CCCCCNC(=O)c1ccc(SCc2cccc(OC)c2OC)c([N+](=O)[O-])c1	none
O=C(N/N=C/c1ccc(O)cc1O)c1ccc[n+]([O-])c1	MITF inh 73.5
CC1(C)CC(=O)C(C=NCc2cccc(F)c2)=C(O)C1	none
c1ccc(-c2cnn3c(NCCc4cccnc4)ccnc23)cc1	TEAD-YAP inh 80
c1ccc2[nH]c(CNc3nc(Nc4ccncc4)nc4c3ncn4C3CCCCC3)nc2c1	TEAD-YAP inh 63.5
COC(=O)c1cc(S(=O)(=O)N2CCc3ccccc32)cn1C	none
COc1ccccc1C(=O)NC(=S)Nc1ccccc1	TEAD-YAP inh 36
Nc1ccc2c(c1)OC1(CCCC1)O2	TEAD-YAP inh 93.7
COc1cc(-c2cnn3ccc(Nc4ccccc4)nc23)cc(OC)c1OC	TEAD-YAP inh 46.9
CCOC(=O)CC(=O)CSc1nc(N)c2c3c(sc2n1)CCCC3	none
CCOC(=O)COc1ccc2ccccc2c1/C=C/[N+](=O)[O-]	none
Cc1c(Cl)cccc1NC(=O)c1cc(S(=O)(=O)NCc2ccco2)ccc1F	FBW7 act 2.0
COc1ccccc1N1C(=O)c2ccc(C(=O)Nc3cc([N+](=O)[O-])ccc3O)cc2C1=O	FBW7 act 2.1
O=C(NC1CC1)c1ccc(-c2nc(NCCO)c3ncn(-c4ccsc4)c3n2)cc1	TEAD-YAP inh 55
COc1cccc(C2CC(=O)N3C(=C2C#N)SCC3(O)c2cccc(OC)c2)c1 (stereo not drawn)	TEAD-YAP inh 51
NC(=O)C1(N2CCCCC2)CCN(S(=O)(=O)c2ccc(F)cc2)CC1	none
O=C(CN1CCN(c2nc(-c3ccccc3)cs2)CC1)Nc1ccccc1[N+](=O)[O-]	none
Cc1ccc(C(C)C)c(OCC(=O)N/N=C2\CCCC(=O)C2)c1	none
CCOc1ccc(/C=C2/C=C(c3ccc(F)cc3)OC2=O)cc1	none
Cc1ccc(/C=C2/SC(=S)N(c3ccc(CC(=O)O)cc3)C2=O)o1	MITF inh 59
COc1ccc(S(=O)(=O)Oc2ccc(C=C3C(=O)NC(=S)NC3=O)cc2)cc1	none
COC(=O)C(C)Oc1ccc2c(c1)oc(=O)c1cc(OC)ccc12 (stereo not drawn)	none
COc1ccc(Cl)cc1NC(=O)c1ccc(F)cc1	FBW7 act 2.3
CCCC/C=C/c1cnc(N2CCN(CCO)CC2)c2nccn12	none
Oc1ccc(N=Cc2ccc[nH]2)cc1N=Cc1ccc[nH]1	MITF inh 86.9
Fc1ccc(Nc2ccn3ncc(-c4cccs4)c3n2)cc1Cl	none
CCOc1ccc(NC(=O)COC(=O)c2cc(=O)c3ccccc3o2)cc1	none
CCOC(=O)c1c(C)oc2ccc(N(C(=O)c3ccncc3)S(=O)(=O)c3ccc(C)cc3)cc12	TEAD-YAP inh 48
COC(=O)C(C)NC(=O)c1ccc([N+](=O)[O-])cc1 (stereo not drawn)	none
COC(=O)CNC(c1ccccc1)c1cc(C)ccc1N (stereo not drawn)	none
O=C(Nc1ccc(-c2nc3cccnc3s2)cc1)c1ccccc1	none
c1ccc(Nc2nc(NC3CC3)c3ncn(C4CCCCC4)c3n2)nc1	none

High-throughput results: PubChem, The Scripps Research Institute Molecular Screening Center
